Rows were chosen to be rich in hits. Some 3.8% of all compounds tested hit in one or more screens of this group.
TIM10 inh = TIM10 yeast growth inhibition; AID 463195; inhibition, % at 10 µM; S. cerevisiae TIM10 strain growth, BacTiter-Glo luminescence, 24 h; 330,000 tested, 1.4% active;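 active means inhibition of 40% or more at the single tested concentration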;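 further: wild-type TIM10 isogenic control strain grown at permissive 25 °C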
NALP3 yeast inh = blocks the NALP3 inflammasome reconstituted in yeast; Yeast reconstituted NLRP3/ASC/caspase-1, beta-gal luminescence, 24 h; inhibition, % at 10 µM; 330,000 tested, 0.39% active;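 active means inhibition of 50% or more; inactive means inhibition below 50%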;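 further: plate controls were induced DMSO wells for no effect and uninduced yeast grown without galactose for full effect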
tim23-1 inh = growth inhibitors of tim23-1 mutant yeast; 330,000 tested, 1.3% active; inhibition, % at 20 µM; S. cerevisiae tim23-1 growth, BacTiter-Glo luminescence, 24 h;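 active means growth inhibition of the mutant yeast at or above 50%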;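 further: temperature-sensitive mutant grown at 25 °C; plate controls were DMSO-treated mutant yeast for no effect and medium wells lacking yeast for full effect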
tim10-1 inh = growth inhibitors of tim10-1 mutant yeast. inhibition, % at 20 µM. AID 463190. 330,000 tested, 2.2% active. S. cerevisiae tim10-1 ts strain growth, BacTiter-Glo, 24 h;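 active means inhibition of at least 40%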;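 further: mutant grown at 25 °C; 0% = DMSO wells with yeast and 100% = wells holding no yeast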
Yeast superoxide = yeast age-related superoxide inhibition as caloric restriction mimetic; S. cerevisiae aged cells, superoxide DHE fluorescence; stronger effect = lower value; superoxide response (% of plate mean), % at 10 µM; 330,000 tested, 0.18% active;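 active means superoxide response under a set limit, about three screen SD below normal, cut at about 65% in these data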;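 further: yeast aged for seven days with compound at 30 °C before DHE staining; 100% = average MFI of all compound-treated wells on the plate with controls excluded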
tim23-1 confirm = confirmation of tim23-1 mutant yeast growth inhibitors. shares compounds with tim23-1 inh. S. cerevisiae tim23-1 growth, BacTiter-Glo luminescence, 24 h. AID 463218. 4,400 tested, 83% active. inhibition, % at 20 µM;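 active means inhibition above about 39% in either of two replicate wells at 20 µM, limit read from the data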;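 further: temperature-sensitive tim23-1 mutant grown at 25 °C; 0% = DMSO wells with yeast and 100% = medium wells without yeast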
* hit, by the source's call; / = not tested or not shown.

SMILES	TIM10 inh	NALP3 yeast inh	tim23-1 inh	tim10-1 inh	Yeast superoxide	tim23-1 confirm
CCC1CCc2sc(C(=O)N(C)CC(=O)Nc3cccc(OC)c3)cc2C1 (stereo unspecified)	12	27	51*	19	142	41*
Cc1ccc(-c2noc(CN3CCCCC3)n2)cc1	-15	23	9	18	108	/
O=C(COC(=O)COc1ccc(Cl)cc1)NCCNC(=O)COC(=O)COc1ccc(Cl)cc1	-1	2	93*	-14	101	3
CCOC(=O)C1=C(C2=CCCCC2)c2ccc(OC)cc2N(S(=O)(=O)C(F)(F)F)C1C(=O)OCC (stereo unspecified)	25	/	53*	36	109	40*
CS(=O)(=O)Nc1ccc(S(=O)(=O)N2CCCC2)cc1	-16	-8	10	-4	110	/
Cc1cccc(/C=c2\s/c(=C\C(=O)C(C)(C)C)[nH]c2=O)c1	10	11	50*	25	100	54*
Cc1ccc(CN2C(=O)CSC2c2ccc(F)cc2)cc1 (stereo unspecified)	18	-8	12	-7	95	/
O=C(NCc1csc(-c2cccs2)n1)Nc1cccc(Cl)c1	37	26	53*	24	98	64*
Cc1ccc(S(=O)(=O)N2CCN(C(=O)c3cc4c(s3)CCCC4)CC2)c(C)c1	18	7	33	22	128	/
COc1cc2oc(=O)cc(-c3ccc(-c4ccc(O)cc4)cc3)c2c(OC)c1OC	1	/	56*	28	103	35
CCOC(=O)c1c(C=O)c(C)n(Cc2ccc(Cl)cc2)c1C	34	11	63*	30	128	58*
CC(NC(=O)c1ccc(Cl)cc1)C1CC2CCC1C2 (stereo unspecified)	-24	32	12	-4	100	/
C=CCNC(=O)C(=O)Nc1ccc2c(c1)N(S(=O)(=O)c1cccs1)CCC2	35	16	51*	35	94	42*
Cc1ccc(-n2nc(C)c(NS(=O)(=O)c3ccccc3)c2C)cc1C	27	7	28	39	89	/
Oc1ccc(Br)cc1CNc1cnc2ccccc2c1	27	23	76*	19	96	68*
CCc1nc(Nc2ccncc2)c2oc3ccccc3c2n1	6	-3	-2	6	84	/
CC1CCCC(NC(=O)COC(=O)COc2cccc(F)c2)C1C (stereo unspecified)	-6	5	14	16	106	/
O=C(N[C@@H](Cc1ccccc1)C(=O)NCCc1c[nH]c2ccccc12)c1ccco1	-15	24	2	-2	106	/
COc1ccc(NC(=O)c2cc(S(=O)(=O)NCC3COc4ccccc4O3)ccc2F)cc1 (stereo unspecified)	31	10	58*	35	120	65*
COn1c2c(c3c4no[n+]([O-])c4ccc31)CCCC2	13	28	11	26	95	/
COc1ccc(CCCC(=O)N/N=C/c2ccc(C)cc2)cc1	0	34	56*	31	88	51*
O=C(NC(=S)Nc1ccccc1N1CCOCC1)c1ccco1	33	-34	55*	39	101	38
Cc1[nH]n(-c2ccccc2)c(=O)c1/C=C1\C=NN=C1c1ccccc1	22	7	62*	26	105	55*
O=C(Nc1ccc2c(c1)OCCO2)c1ccccc1F	37	17	66*	36	104	40*
O=C(Nc1cc(Cl)ccn1)C1(c2ccccc2)CC1(Cl)Cl (stereo unspecified)	17	19	55*	32	96	65*
SMILES	TIM10 inh	NALP3 yeast inh	tim23-1 inh	tim10-1 inh	Yeast superoxide	tim23-1 confirm
CCOc1ccc(/C=C2\SC(=S)NC2=O)cc1OC	22	25	24	29	91	/
COC(=O)C(C)Nc1cccc(Br)c1 (stereo unspecified)	-2	-5	-1	-1	86	/
CCOC(=O)N1CCC(NC(=O)CCC(=O)N2CC(C)Oc3ccc(Cl)cc32)CC1 (stereo unspecified)	5	2	-1	-9	96	/
Cc1ccc(-c2cc(-c3ccco3)c3c(N)c(C(=O)NN)oc3n2)cc1	7	2	30	23	122	/
COc1ccc(-c2oc3ccccc3c2C#CC(C)(C)O)cc1	34	17	52*	19	86	38*
CCN(c1cccc(C)c1)S(=O)(=O)c1cc2c3c(c1)CCN3C(=O)CC2	-20	17	3	-7	98	/
CN(C)c1ccc(/C=N/n2c(C3CCCCC3)n[nH]c2=S)cc1	9	28	50*	14	102	33
O=C(c1ccc(-c2cccc([N+](=O)[O-])c2)o1)N1CCN(c2ccc([N+](=O)[O-])cc2)CC1	5	21	27	22	/	/
O=C(Nc1ccc(N2CCCC2)cc1)C(c1ccccc1)c1ccccc1	13	9	8	14	96	/
Cc1ccc([N+](=O)[O-])cc1-c1[nH]c(-c2ccc(O)c(O)c2)nc1-c1ccccc1	9	4	-10	28	104	/
CCOC(=O)C1CCN(c2c(NCCN(CC)c3ccccc3)c(=O)c2=O)CC1	-6	5	1	7	92	/
CCCN1CCN(C(=O)C2CCN(c3nnc(C)c4c(C)n(-c5ccc(C)cc5)nc34)CC2)CC1	9	27	-9	5	87	/
Fc1ccc(Nc2nc(NCc3ccco3)c3ccccc3n2)cc1	-20	49	98*	-20	86	4
CC12CCC(C(=O)N(CC(=O)O)C1=O)C2(C)C (stereo unspecified)	8	12	-1	-11	95	/
C#CCOc1ccc(C2C3=C(CCCC3=O)N(CC(=O)O)C3=C2C(=O)CCC3)cc1Br	-8	3	-4	5	106	/
COc1ccc(C2=NOC3(CC(=O)N(c4ccc(F)cc4)C3=O)C2)cc1 (stereo unspecified)	16	0	20	6	102	/
CN(/N=C\c1ccc(O)c(O)c1)c1nc(-c2ccccc2)cc(-c2ccccc2)n1	9	7	55*	33	105	41*
CC(C)c1ccc(C(=O)CN2C(=O)NC3(CCc4ccccc43)C2=O)cc1 (stereo unspecified)	26	12	54*	19	98	44*
COc1ccc2c(=O)c3c(=O)n(Cc4ccco4)c(-c4ccccc4)nc3oc2c1	32	7	59*	33	94	39*
CC1(C)CC(=O)C(CS(=O)(=O)c2ccccc2)=C(Cl)C1	16	13	26	26	97	/
N/C(=N\OC(=O)c1ccco1)c1ccccc1	9	9	21	14	108	/
CC(C)(C)C(=O)c1sc(Nc2ccccc2)nc1N	6	22	53*	-34	127	41*
CCCCC1NC(=S)N(C2CCCCC2)C1=O (stereo unspecified)	33	-12	58*	8	107	22
COc1cn(-c2ccccc2)nc1C(=O)Nc1ccc(C)cc1	30	26	50*	-51	106	39
O=C(Nc1nccs1)c1ccc(Br)cc1	-10	36	56*	-21	104	34

Screening results (PubChem)
